Where “and” joins values, the source holds several entries; their conditions need not be identical. Identical values can stand only once. The whole screen tested about 400,000 compounds, of which about 13,000 (3.2%) were called active. A call without a number means that no potency is given here. Not shown: some 18% with an inconclusive outcome. Calls come from the whole dose curve; as a rule, active = well fitted cell-killing curve with a large enough effect; inconclusive = small, poorly fitted or top-dose-only effect, or effect the other way; inactive = flat fitted curve, though single readings scatter. Only a selection was taken, and actives are over-represented in it overall.
Experiment: qHTS assay for MDR1-selective chemotherapeutics: Primary screen using the drug-selected MDR subline cells KB-V1; note: nearly all actives have a fitted effect of over 60% in size
Details: KB-V1 MDR cells viability, CellTiter-Glo, 72 h; series mostly up to 46.1 µM
Procedure, shortened: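 Drug-selected KB-V1 cells, grown in DMEM lacking phenol red with 10% FBS, receive compound titrations; after three days at 37 degrees C, surviving cell ATP is quantified by CellTiter-Glo luminescence and responses normalized and curve-fitted.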
Potency is the fitted concentration of half-maximal effect.

Row | SMILES | Potency
1 | CN(Cc1ccccc1)C(=O)CSc1nc2ccccc2[nH]1 | inactive
2 | c1ccc(CCc2nc(-c3ccncc3)no2)cc1 | inactive
3 | CC1(C)N=C(SCc2ccccc2Cl)c2ccccc2N1 | inactive
4 | CSc1ccccc1C(=O)NCc1ccccc1 | inactive
5 | COc1cc(Cl)c(C)cc1Nc1nnc(-n2nc(C)cc2C)c2ccccc12 | inactive
6 | CC1CCN(Cc2nc(-c3ccc(Cl)cc3)no2)CC1 | inactive
7 | COc1ccc(CN2C(=O)C(CC(=O)NCc3cccc4ccccc34)CC(C(=O)N3CCOCC3)=C2C)cc1 (configuration not stated) | inactive
8 | O=C1c2ccccc2C(c2nc3ccccc3[nH]2)N1c1ccccc1 (configuration not stated) | inactive
9 | O=C(NCc1ccco1)c1cccc(-c2ccc3nncn3c2)c1 | inactive
10 | CCOCCCNC(=O)C(NC(=O)CNC(=O)c1ccccc1)c1ccc(C)cc1 (configuration not stated) | inactive
11 | CCOC(=O)[C@]12CCCC=C1N(CCC1=CCCCC1)C(=O)[C@H](CC(=O)N1CCOCC1)C2 | inactive
12 | O=c1cc(CN2CCCCCCC2)c2c(ccc3ccccc32)o1 | inactive
13 | Cc1ccc(S(=O)(=O)N(C)C)cc1NC(=O)/C=C/c1cccs1 | 14.6 µM (active)
14 | Cn1ncc(Br)c1C(=O)NCc1cccs1 | inactive
15 | CCN(c1ccc2c(c1)OCO2)S(=O)(=O)c1cc(Br)cc2c1N(C(=O)C1CC1)CC2 | 5.17 µM (active)
16 | Cc1ccc(C)c(N2CCN(S(=O)(=O)c3ccc4c(c3)oc(=O)n4C)CC2)c1 | 14.6 µM (active)
17 | COc1cccc(-c2noc(C3CCCN(C(=O)c4ccc(F)cc4)C3)n2)c1 (configuration not stated) | inactive
18 | CC1(C)Cc2c(C#N)c(SCc3nc4ccccc4[nH]3)nc(N3CCOCC3)c2CO1 | 9.2 µM (active)
19 | O=C(N/N=C/c1cccc(OCc2ccccc2)c1)c1ccc(Br)o1 | inactive
20 | OC(c1cc(Cl)cc(Cl)c1)c1ncc(-c2ccccc2C(F)(F)F)[nH]1 (configuration not stated) | inactive
21 | COc1ccccc1OCC(=O)Nc1ccccc1C(=O)NC1CC1 | inactive
22 | CCN(CC(=O)Nc1ccc2c(c1)OCCO2)Cc1cc(=O)oc2cc(C)c(C)cc12 | 5.17 µM (active)
23 | Cc1cc([N+](=O)[O-])ccc1NC1CCCC1 | 16.4 µM (active)
24 | CCCNC(=O)C1(C)CCCN(Cc2cccc(C(F)(F)F)c2)C1 (configuration not stated) | inactive
25 | O=C(NCc1ccccc1)C1c2ccccc2OCC(=O)N1C1CC1 (configuration not stated) | inactive

Row | SMILES | Potency
26 | COc1ccc(Cl)cc1C(=O)Nc1ccc(N(C)C(C)=O)cc1 | 16.4 µM (active)
27 | CN(C)C(CNC(=O)c1cc(Br)c(Br)s1)c1ccco1 (configuration not stated) | inactive
28 | ClC/C=C/C[n+]1ccccc1Cl | inactive
29 | Cc1ccccc1OCCOc1ccc([N+](=O)[O-])cc1/C=N/n1cnnc1 | 8.2 µM (active)
30 | O=C(Nc1cccc(Cc2ccccc2)c1)Nc1ccc2nc([C@@H]3O[C@H](CO)[C@@H](O)[C@H](O)[C@H]3O)[nH]c2c1 | inactive
31 | COc1ccc(S(=O)(=O)N2CCC(C(=O)N3CCc4ccccc4C3)CC2)cc1OC | 13 µM (active)
32 | Cc1ccc(NC(=O)/C(=C/c2ccc([N+](=O)[O-])cc2)NC(=O)c2ccccc2)cc1 | inactive
33 | COCCNc1nc(Nc2ccccc2Cl)c2sc(-c3ccccc3)cc2n1 | inactive
34 | CC(=O)N1CCCc2cc(S(=O)(=O)N3CCCC(C(=O)N4CCN(c5cccc(Cl)c5)CC4)C3)ccc21 (configuration not stated) | 16.4 µM (active)
35 | CCOCCCNCc1cc(Br)ccc1OCC | inactive
36 | O=S(=O)(Nc1ccc2nc(N3CCOCC3)sc2c1)c1ccccc1 | inactive
37 | CCOC(=O)c1cnc(SCC(=O)NCc2ccco2)nc1N | inactive
38 | N#CCCN(C(=S)Nc1ccc(Cl)c(Cl)c1)C1CCCCC1 | inactive
39 | COc1cccc(OC)c1C(=O)Nc1sc2c(c1C(N)=O)CCCC2 | inactive
40 | C[C@H]1CN([C@@H](C)CO)C(=O)CCCn2cc(nn2)CO[C@@H]1CN(C)S(=O)(=O)c1cccs1 | inactive
41 | Cc1cccc(-n2c(SCC(N)=O)nc3c(oc4ccccc43)c2=O)c1 | inactive
42 | COc1ccc(NS(=O)(=O)c2ccc(C(=O)Nc3c(C)n(C)n(-c4ccccc4)c3=O)cc2)cc1 | inactive
43 | O=C(NCc1ccccc1)C1c2ccccc2OCC(=O)N1CCCN1CCOCC1 (configuration not stated) | inactive
44 | CCn1cc(C(=O)NCCc2ccccc2)c(=O)c2cc(S(=O)(=O)N3CCCCCC3)ccc21 | inactive
45 | Cc1cccc(Nc2ccccc2C(=O)NCc2ccco2)c1C | 18.4 µM (active)
46 | O=C(CSc1ccc(Cl)cc1)NC1CC1 | inactive
47 | Cc1ccnc(N2CCCC(C(=O)NC3CC3)C2)n1 (configuration not stated) | inactive
48 | Cc1onc(NC(=O)c2ccc([N+](=O)[O-])o2)c1Br | inactive
49 | Cc1cc(C)c2sc(NC(=O)c3ccc(S(=O)(=O)N4CCCC4)cc3)nc2c1 | inactive
50 | CC(=O)c1cccc(-c2cnc3c(NC=O)cc(-c4ccc(N(C)C)cc4)cn23)c1 | 18.4 µM (active)

Row | SMILES | Potency
51 | CCOc1cc(N2CCOCC2)c(OCC)cc1NC(=O)COc1cccc2cccnc12 | 5.17 µM (active)
52 | N=c1c2c3c(sc2ncn1N)CCCCC3 | inactive
53 | Cc1nn(-c2ccccc2)c(-n2cccc2)c1C(=O)O | inactive
54 | CCNC(=O)C1CCCN(C(=O)c2cc(F)ccc2C)CC1 (configuration not stated) | inactive
55 | COc1ccc(-c2ccc(C(=O)NC(C)C)c3occc23)c(C)c1 | inactive
56 | O=c1[nH]c(CCl)nc2cc(-c3ccc(Cl)cc3)sc12 | 16.4 µM (active)
57 | CCCNC(=O)c1cc(C2CCCCN2S(=O)(=O)c2cn(C)cn2)on1 (configuration not stated) | inactive
58 | C#C[C@]1(O)CC[C@H]2[C@@H]3CCC4=CC(=O)CC[C@@H]4[C@H]3CC[C@@]21CC | 13 µM (active) and 7.31 µM (active)
59 | CCc1nc2c(OCC(=O)C(C)(C)C)cccn2c1N(C)C(=O)c1ccccc1F | inactive
60 | C=CCn1c(SCC(=O)NC(=O)Cc2ccccc2)nc2ccccc2c1=O | inactive
61 | O=C(CSc1ccc(-c2ccco2)nn1)Nc1cccc(F)c1 | 10.3 µM (active)
62 | COc1cc(CN2CCCN(C)CC2)c([N+](=O)[O-])cc1OC | inactive
63 | C[C@@H]1CCCCO[C@H](CN(C)Cc2ccccc2)[C@@H](C)CN([C@H](C)CO)C(=O)c2cc(NS(=O)(=O)c3ccc(Cl)cc3)ccc2O1 | inactive
64 | Cc1cccc(-c2nnc(SC(C)C(=O)Nc3ccccc3)n2C)c1 (configuration not stated) | inactive
65 | O=C(NNC(=O)c1ccc(-c2ccccc2)cc1)Nc1ccccc1 | inactive
66 | COc1cccc(OCCOc2cccc(/C=N/n3cnnc3)c2)c1 | 18.4 µM (active)
67 | Cc1cccc(C(=O)NCC(=O)OCC(=O)N2CC3(C)CC2CC(C)(C)C3)c1 (configuration not stated) | inactive
68 | CCOC(=O)C1CCN(C(=O)c2oc3ccc(S(=O)(=O)N4CCCCCC4)cc3c2C)CC1 | inactive
69 | COc1ccccc1OCCOc1ccc(/C=N/n2cnnc2)cc1 | inactive
70 | CCC1(C)Cc2c(sc3nc4n(c(=O)c23)CCCS4)CO1 (configuration not stated) | inactive
71 | COc1ccc(NC(=O)C2Cc3c(-c4ccc5c(c4)OCO5)ccnc3O2)cn1 (configuration not stated) | 20.6 µM (active)
72 | COc1ccccc1CNC(=O)c1ccccc1NC(=O)c1nsc2ccccc12 | inactive
73 | COc1ccc(S(=O)(=O)N2CCN(CC(=O)N3CCNC3=O)CC2)cc1OC | inactive
74 | C[C@H](CO)N1C[C@H](C)[C@@H](CN(C)S(=O)(=O)c2ccc(F)cc2)OCc2cnnn2CCCC1=O | inactive
75 | COc1cccc(NC(=O)CSc2nnc(-c3cccnc3)o2)c1 | inactive

Row | SMILES | Potency
76 | O=C1NC(Cc2ccccc2)c2nc3ccc(Br)cc3c(=O)n2-c2cc3ccccc3cc21 (configuration not stated) | inactive
77 | CN(C)S(=O)(=O)c1ccc2oc(SCC(=O)Nc3ccccc3F)nc2c1 | inactive
78 | CCOc1ccc(NC(=O)c2cnn(-c3ccccc3)c2-n2cccc2)cc1 | inactive
79 | CCOc1ccc(Br)cc1S(=O)(=O)Nc1cccc(S(=O)(=O)N(CC)CC)c1 | inactive
80 | COc1ccc(CN(C)C(=O)CC(c2ccccc2)c2ccccc2)cc1 | inactive
81 | O=C(NCc1ccc(F)cc1)c1ccc2nc(N3CCCCC3)sc2c1 | inactive
82 | CC(C)OCCCn1c(SCC(=O)c2ccccc2)nc2c(sc3ccccc32)c1=O | inactive
83 | O=C(c1cc(-c2ccc(F)cc2)on1)N1CCN(c2ccc(F)cc2)CC1 | inactive
84 | COC(C(=O)Nc1ccc(C(C)=O)cc1)c1ccccc1 (configuration not stated) | inactive
85 | COc1ccc(C(C(=O)NC2CCCCC2)N(C(=O)Cc2c[nH]c3ccccc23)c2ccccc2)cc1OC (configuration not stated) | 23.1 µM (active)
86 | N#Cc1ccc(C(C(=O)NCc2ccccc2)n2c(=O)c(-c3ccco3)nc3ccccc32)cc1 (configuration not stated) | inactive
87 | Cn1c(=O)c2c(nc(CN3CCOCC3)n2Cc2ccccc2)n(C)c1=O | inactive
88 | O=C(NC1CCCC1)c1cc(-c2ccccc2)on1 | 16.4 µM (active)
89 | CN1CCN(CC(=O)Nc2cccc([N+](=O)[O-])c2)CC1 | inactive
90 | COc1ccc(C(=O)Nc2nc(-c3ccc(OC)cc3)c(-c3ccc([N+](=O)[O-])cc3)s2)cc1 | inactive
91 | NCCCNC(=S)NCCCN(Cc1ccc(Cl)cc1)c1ccc(Br)cn1 | inactive
92 | CCOC(=O)C1CCCN(C(=O)C2CCN(S(=O)(=O)c3ccc(Cl)c(C(F)(F)F)c3)CC2)C1 (configuration not stated) | 20.6 µM (active)
93 | O=C(Nc1cccc(S(=O)(=O)NC2=NCCC2)c1)c1ccc(F)cc1F | inactive
94 | CC(C)c1ccc(NC(=O)c2cc(S(=O)(=O)N3CCc4ccccc4C3)ccc2F)cc1 | inactive
95 | CCOC(=O)c1ccc(NC(=O)C2CC(=O)NC(=Nc3ccc(C)c(C)c3)S2)cc1 (configuration not stated) | inactive
96 | Cc1ccc(-c2noc(CSc3nnnn3-c3ccccc3)n2)cc1 | inactive
97 | COC(=O)c1c(NC(=O)c2ccc(Cl)c(Cl)c2)sc2c1CCCC2 | inactive
